# Data taken from PubChem BioAssay (Tox21).
# Records with an inconclusive call do not appear. Unmarked numbers belong to inactive results. Active and inactive are the calls of the source. Calls follow the shape of the dose curve; as a rule, active = well fitted cell-killing curve with a large enough effect in the repeat runs; inconclusive = weak or mixed curves, or effect the other way; inactive = flat fitted curve, though single readings scatter.
# Assay: qHTS RealTime-Glo MT Cell Viability Assay in HEK293 cells - 16 hour (AID 1224872); also: nearly all actives have a fitted effect of over 50% in size; as to activity change, negative = cytotoxicity: top concentration of the series differs between compounds
# Settings: RealTime-Glo luminescence; series mostly up to 76.8 µM; activity change, negative = cytotoxicity: at the top concentration
# Text: National Center for Advancing Translational Sciences [NCATS]
# NIH Chemical Genomics Center [NCGC]
# U.S. Environmental Protection Agency [EPA]
# National Institutes of Environmental Health Sciences [NIEHS]
# National Toxicology Program [NTP]
# U.S. Food and Drug Administration [FDA]
# Measure of cell viability is critical in the cell-base assay. Analysis of cell viability is necessary for the characterization of cell responses to cytotoxic drugs and environmental stress. A RealTime-Glo MT Cell Viability Assay to monitor cell viability in real time of continues cell culture during 40 hours of compound treatment was used to screen Tox21 10K library compounds in Hek293 cells. The RealTime-Glo MT Cell Viability Assay is a nonlytic, homogeneous, bioluminescent method to measure cell viability in real time using a simple, plate-based method. The assay involves adding NanoLuc luciferase and a cell-permeant prosubstrate to cells in culture. Viable cells reduce the proprietary prosubstrate to generate a substrate for NanoLuc luciferase. This substrate diffuses from cells into the surrounding culture medium, where it is rapidly used by the NanoLuc Enzyme to produce a luminescent signal. The signal correlates with the number of viable cells, making the assay well suited for cytotoxicity studies.
# Tox21 Assay Protocol Summary:
# The mixture of Hek293 cell suspension and reagents were dispensed at 600cells/6 ul/well in 1536-well tissue culture treated black solid bottom plates using a Multidrop dispenser. After the assay plates were incubated at a 37 C/5% CO2 incubator for 5 hours, 23 nL of compounds dissolved in DMSO, positive and negative controls was transferred to the assay plate by a pintool work station. The plates were incubated at 37 C for 40 hours. The luminescence intensity were measured at 0h, 8h, 16h, 24h, 32h and 40h time points using ViewLux plate reader during compound treatment.
# % is scaled to controls: 0 for no effect and ±100 for the full control effect; potency is read from the fitted curve at half-maximal effect.
Compound,"activity change, negative = cytotoxicity",Potency
CCCCCCCC/C=C/C(=O)O,9.57% [at 35.3 µM],–
CC(C)C(=O)OCCOc1ccccc1,2.15%,–
O=C(O)c1cccc(C[C@@H]2COc3ccc(OCc4nc5cc(F)ccc5s4)cc3[C@@H]2O)c1,2.1%,–
Nc1ccc(NC(=O)c2ccc(N)cc2)cc1,-11.3%,–
ClC1=C(Cl)C1(Cl)Cl,-6.49%,–
CC(C)CC(O)CC(C)C,3.7%,–
COc1ccc(/C=C/C(=O)c2ccc(OC)cc2OC)cc1,-20% [at 35.3 µM],–
COC(CC(C)CCCC(C)(C)O)OC (stereo not given),-0.986%,–
CCc1ccc(C)cc1,17.9%,–
Cc1ccc(Cl)cc1N,2.58%,–
Nc1c(Cl)cc(Cl)cc1[N+](=O)[O-],1.59%,–
CC(O)Cn1cnc2c1c(=O)n(C)c(=O)n2C (stereo not given),0.673% [at 35.3 µM],–
C=CCOC(=O)COCCC(C)C,-0.634%,–
CCCCC[C@H](O)/C=C/[C@H]1[C@H](O)CC(=O)[C@@H]1C/C=C\CCCC(=O)O,-0.174% [at 35.3 µM],–
CO[C@@H]1[C@@H](OC)[C@H](C)[C@@](O)(CC(=O)O)O[C@H]1[C@H](C)[C@H]1O[C@@]2(CC[C@@](C)([C@H]3CC[C@@](C)([C@@H]4O[C@@H]([C@H]5O[C@](C)(O)[C@H](C)C[C@@H]5C)C[C@@H]4OC4C[C@H](OC)[C@@H](OC)[C@H](C)O4)O3)O2)C[C@H](O)[C@H]1C (stereo not given in full),–,5.35 µM (active)
CCN(CC)c1cccc(O)c1,6.26%,–
O=c1[nH][nH]c(=O)c2cc([N+](=O)[O-])ccc12,-11.1%,–
CC1CCc2nccnc21 (stereo not given),2.59%,–
CCN(CC)C(=O)N1CCN(C)CC1,7.52% [at 35.3 µM],–
COc1ccc(N)c([N+](=O)[O-])c1,-18%,–

Compound,"activity change, negative = cytotoxicity",Potency
CC(C)(C)C1(CCc2ccc(Cl)cc2)CO1 (stereo not given),-5.34%,–
C=C(C)c1ccccc1,0.924%,–
COc1ccc(C)cc1,9.44%,–
Cc1c[nH]c2ccccc12,16% [at 35.3 µM],–
O=C1OC(=O)c2c(Br)c(Br)c(Br)c(Br)c21,-2.06%,–
C/C(C=O)=C\c1ccccc1,-4.25%,–
CC(=O)Oc1cccc(O)c1,7.33% [at 35.3 µM],–
O=C1CC[C@@H](C(=O)O)N1,5.53% [at 35.3 µM],–
CCCCCCCC(=O)Oc1c(Br)cc(C#N)cc1Br,–,38.8 µM (active)
Cc1ccc(Nc2c(F)cccc2Cl)c(CC(=O)O)c1,4.06% [at 35.3 µM],–
CCSC(=O)N(CC)CC,11.6%,–
CCN(CC)CC(=O)Nc1c(C)cccc1C(=O)OC,4.74% [at 35.3 µM],–
Oc1ccc2c(c1)Cc1ccccc1-2,–,21.9 µM (active)
O=c1[nH]c2cc(C(F)(F)F)c(N3CCOCC3)cc2n(CP(=O)(O)O)c1=O,3.37% [at 35.3 µM],–
N[C@@H](Cc1cc(I)c(O)c(I)c1)C(=O)O,9.69% [at 35.3 µM],–
CC(C)(C)CCCCCCOC(=O)c1ccccc1C(=O)OCCCCCCC(C)(C)C,0.146%,–
CSSc1ccoc1C,0.954%,–
Nc1ccc(N=Nc2ccc(N)cc2)cc1,-15.5% [at 35.3 µM],–
FC(F)(F)C(F)(F)C(F)(F)C(F)(F)CCI,-2.61% [at 35.3 µM],–
CC[C@H]1OC(=O)[C@H](C)[C@@H](O[C@H]2C[C@@](C)(OC)[C@@H](O)[C@H](C)O2)[C@H](C)[C@@H](O[C@@H]2O[C@H](C)C[C@H](N(C)C)[C@H]2O)[C@](C)(O)C[C@@H](C)/C(=N\OCOCCOC)[C@H](C)[C@@H](O)[C@]1(C)O,-14.5% [at 35.3 µM],–
